Compounds without any hit were thinned out: in the full panel of roughly 83,000, 20% have a hit.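 Note: values are percent growth. 100 is the growth of untreated cells, values between 100 and 0 indicate rising inhibition; between -100 and 0 indicates cell death.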 Activity calls are given as the source filed them. Rule for the calls: active = growth percent below 10; inactive = the rest.
Tests used:
Assay in all cases: NCI-60 one-dose screen, 48 h (100 = growth as untreated, 0 = no growth, -100 = all killed)
Conditions in all cases: 10 µM unless noted
[1] = test system: SR leukemia
[2] = test system: RPMI-8226 leukemia
[3] = test system: OVCAR-8 ovarian
[4] = test system: OVCAR-4 ovarian
[5] = test system: SK-OV-3 ovarian
[6] = test system: IGROV1 ovarian
[7] = test system: OVCAR-3 ovarian
[8] = test system: HS 578T breast
[9] = test system: NCI/ADR-RES ovarian
[10] = test system: OVCAR-5 ovarian

Measured: growth

CCN(C(=O)N1CCN(c2cc3c(cc2F)c(=O)c(C(=O)O)cn3C2CC2)CC1)c1nc(-c2ccc(C)cc2)cs1
active: [5] -10.4% | [6] 6.38% | [7] 9.01% | [9] 2.74%
inactive: [1] 17.2% | [2] 14.8% | [3] 11.5% | [4] 31.5% | [8] 18.3%

COc1ccc(C2CC(c3ccc(Nc4nc(Nc5ccc(F)cc5)nc(Nc5ccc(F)cc5)n4)cc3)=NN2C(C)=O)cc1 (stereo not drawn)
inactive: [1] 16.4% | [3] 90.3% | [10] 87.6% | [4] 98.1% | [5] 131% | [8] 111% | [9] 80.5%
active: [2] 7.18%

Cc1ncc(C(=O)Nc2ccc(CN3CCN(C)CC3)c(C(F)(F)F)c2)cc1C#Cc1cnc(N)c2cnccc12
active: [1] -17.8% | [5] -30.9% | [6] -31.3% | [8] -16.6%
inactive: [2] 39.2% | [3] 15.4% | [4] 40.7% | [7] 31.2% | [9] 55.3%

Cn1cc(-c2csc(-c3cn(C)c4ccc(Br)cc34)n2)c2cnccc21
active: [1] -29.6% | [2] -37.3% | [3] -49.4% | [4] -50.9% | [6] -91.5% | [7] -92.9% | [8] -40% | [9] -69.5%
inactive: [5] 96.5%

Cc1c2ccccc2nc2c1ccc1cccnc12
active: [7] -1.84%
inactive: [1] 85.9% | [2] 64.8% | [3] 91.7% | [4] 51.7% | [5] 116% | [6] 15% | [8] 117% | [9] 60.9%

COc1ccc(C(C)=O)cc1S(N)(=O)=O
inactive: [1] 104% | [2] 98.9% | [3] 96.6% | [4] 101% | [5] 115% | [6] 108% | [7] 108% | [8] 91.6% | [9] 98.1%

Cc1cc(C)cc(Nc2ccc([N+](=O)[O-])c(NCCN3CCOCC3)n2)c1
inactive: [1] 17% | [2] 11.5% | [3] 20% | [4] 52.6% | [5] 50.3% | [6] 23.5% | [8] 21.6% | [9] 18.1%
active: [7] 2.95%

CN1CCN(Cc2ccc(NC(=O)c3cncc(C#Cc4cncc5[nH]ncc45)c3)cc2C(F)(F)F)CC1
active: [1] -4.67% | [2] 1.42% | [5] 8.47% | [6] -43.8% | [8] -35.5%
inactive: [3] 18.2% | [4] 10.2% | [7] 15.8% | [9] 57.4%

COc1cc(-c2nc(SCCC(C)C)nc(N3CCOCC3)c2C#N)cc(OC)c1OC
active: [1] -10.1% | [4] -25.2% | [7] -33.3%
inactive: [2] 90.3% | [3] 43.1% | [10] 102% | [5] 88.6% | [8] 76.7% | [9] 79%

COc1ccc(-c2cc(-c3ccc(OC)cc3)nc(NCCCNc3ccnc4cc(Cl)ccc34)n2)cc1
inactive: [10] 105% | [5] 76.8% | [7] 91.7% | [8] 83.5% | [9] 71.7%
active: [1] 5.81% | [2] 7.42% | [3] -51.3% | [4] -16.5%

C=CCN=C(N)SCCCCCCSC(N)=NCC=C
inactive: [1] 93.7% | [2] 94% | [3] 94.6% | [10] 97.5% | [4] 109% | [5] 70.4% | [8] 92.2% | [9] 104%

COc1ccc2c(c1)c(-c1nc(-c3cn(C)c4ncccc34)cs1)cn2CCO
inactive: [1] 58.2% | [2] 50.5% | [3] 73% | [4] 45.5% | [5] 89.8% | [6] 85.2% | [7] 99.1% | [8] 80.9% | [9] 90%

CC[C@@H](c1ccc2cc(OC)ccc2c1)C(C)(C)C(=O)F
inactive: [1] 112% | [2] 146% | [3] 94.8% | [10] 86.2% | [4] 109% | [5] 107% | [7] 85.7% | [8] 91.8% | [9] 77.5%

O=C1N[C@@H]2[C@@H](O)[C@@H](O)[C@H](O)C[C@H]2c2cc3c(c(O)c21)OCCO3
active: [1] -2.37% | [2] -28% | [3] -13.8% | [10] 3% | [4] -8.78% | [5] -10.9% | [7] -13% | [8] -9.44% | [9] -0.441%

Cc1ccc(/C=C2\CN(C(=O)C(Cl)Cl)C/C(=C\c3ccc(C)cc3)C2=O)cc1
inactive: [4] 25% | [5] 29%
active: [1] 1.68% | [2] -19.3% | [3] 4.74% | [6] -58.8% | [7] -97.8% | [8] 9.67% | [9] 8.57%

CCOC(=O)C1=C(c2ccccc2)N=c2s/c(=C/c3ccc(Br)cc3)c(=O)n2C1c1ccc(O)cc1 (stereo not drawn)
inactive: [1] 54.8% | [2] 74.1% | [3] 89.2% | [10] 105% | [4] 75.1% | [5] 104% | [7] 86.1% | [8] 84.4% | [9] 99.5%

Cc1ccc(C)c2c1C(O)(C#Cc1ccccc1)c1ccccc1C2(O)C#Cc1ccccc1 (stereo not drawn)
active: [6] -12.5%
inactive: [1] 123% | [2] 18.9% | [3] 59.3% | [4] 47.7% | [5] 75% | [7] 63.3% | [8] 72.5% | [9] 71.1%

Cc1ccc(-c2cc(C(=O)N3N=C(c4ccc(N)cc4)CC3c3ccc(Cl)cc3)c3ccccc3n2)cc1 (stereo not drawn)
active: [8] 6.64%
inactive: [1] 11.2% | [2] 19.9% | [3] 25.7% | [4] 69% | [5] 34.2% | [6] 47.4% | [7] 14.6% | [9] 21.7%

C=CC(=O)N1CCN(c2ccc3cccc(NC(=O)c4cnc(C)cn4)c3n2)CC1
inactive: [2] 43.3% | [3] 27.2% | [4] 43.7% | [5] 11.1% | [7] 43.5% | [8] 34.3% | [9] 30.9%
active: [1] 9.43% | [6] 9.7%

C#Cc1cccc(Oc2ccc(NC(=O)CCl)cc2)c1
inactive: [1] 13% [8.25 µM] | [2] 23.9% [8.25 µM] | [10] 74.3% [8.25 µM] | [5] 98.9% [8.25 µM] | [8] 80.7% [8.25 µM] | [9] 71.1% [8.25 µM]
active: [4] 7.96% [8.25 µM] | [6] -71.6% [8.25 µM] | [7] -76.8% [8.25 µM]

Cn1cccc1/C=C1\C(=O)Nc2ccccc21
inactive: [1] 72.8% | [2] 103% | [10] 87.2% | [4] 48% | [5] 94.4% | [6] 76.3% | [7] 74.7% | [8] 101% | [9] 93.2%

Clc1ccc(-c2cn3ccsc3n2)c(Cl)c1Cl
inactive: [1] 49.9% | [2] 67.5% | [4] 74.1% | [5] 118% | [6] 77.2% | [7] 93.3% | [8] 84.3% | [9] 99.6%

N#Cc1c(-c2ccccc2)cc(-c2ccccc2)n(CCCC(=O)NO)c1=O
active: [1] 7.72% | [7] 8.36% | [9] -5.36%
inactive: [2] 11.3% | [10] 28.9% | [4] 29.6% | [5] 36.1% | [6] 25.4% | [8] 19.7%

COc1ccc2nc(SCC(=O)Nc3ccccc3C)[nH]c2c1
inactive: [1] 89.5% | [2] 90.1% | [4] 95.2% | [5] 105% | [6] 103% | [7] 107% | [8] 90.9% | [9] 99%

O=S(=O)(c1ccccc1)N1CCCN(c2nc(-c3ccccc3)nc3nc(-c4ccccc4)oc23)CC1
inactive: [1] 104% | [2] 98.1% | [10] 106% | [4] 105% | [5] 103% | [6] 100% | [7] 117% | [8] 116% | [9] 104%

Cn1cc(C(=O)c2nc(-c3c[nH]c4ccc(Br)cc34)no2)c2cc(Br)ccc21
inactive: [2] 86.6% | [10] 82.7% | [5] 87.7% | [6] 69.5% | [7] 92.7% | [8] 80.3% | [9] 56.1%
active: [1] 6.41% | [4] -0.341%

COc1cc(C#Cc2ccc(=O)oc2C#Cc2ccccc2)cc(OC)c1OC
inactive: [2] 49.2% | [4] 96.9% | [5] 101% | [6] 67.4% | [7] 29.9% | [8] 84.8% | [9] 89.7%
active: [1] 3.75%

From PubChem BioAssay (NCI)
